One may read the inhibition as the drop in the measured response relative to a control, in per cent.

The nature of assay [1]: antimalarial activity against Dd2 strain (AID 2302;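 active means growth inhibition above 50% at the single 2 µM test dose, taken to imply half-maximal potency below 2 µM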;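 further: 0% = DMSO untreated growth and 100% = chloroquine plus artemisinin killed control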). The settings on record: P. falciparum Dd2 in RBCs, LDH growth readout, 72 h; at 2 µM; hits give high values.
Assay [2] can be described thus: human hepatoma cell viability loss – ATP luminescence, cytotoxicity control for P. falciparum antimalarial project, primary screen (AID 2303;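 active means inhibition above 50%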;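 further: 0% = DMSO wells and 100% = digitonin-killed cells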). The note with it: HepG2 viability, 24-48 h, at 10 µM, hits give high values.
Assay [3] addresses L-lactate dehydrogenase (Plasmodium falciparum (isolate CDC / Honduras)) (UniProt Q27743). Kind of assay: PfLDH activity inhibition – cell lysate, 3D7 strain, counter-screen for P. falciparum growth inhibition project (AID 2304).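 Further: 0% = vehicle and 100% = reference inhibitor.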 The note with it: P. falciparum 3D7 crude extract, LDH APAD/NBT absorbance; at 2 µM; hits give high values. (In general: A counterscreen serves to expose hits that act by an unwanted route or on another target.)

The nature of assay [4]: inhibition of 3D7 malaria parasite growth – strain 3D7 (AID 2306).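 Further: 0% = DMSO wells and 100% = chloroquine plus artemisinin control wells.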 The note with it: P. falciparum 3D7 erythrocytic growth, LDH absorbance, 72 h; at 2 µM; hits give high values.
Assay [5] addresses Calcium-dependent protein kinase 1 (Plasmodium falciparum (isolate 3D7)) (UniProt P62344). The assay can be described thus: PfCDPK1 kinase inhibitors, biochemical, TCAMS library (AID 1159585; cut-off not given, nearly all actives have IC50 up to about 0.98 µM;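 further: inhibitors leave more ATP so luminescence rises with inhibition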). The note with it: recombinant PfCDPK1, Kinase-Glo ATP depletion luminescence. Background: Kinase-Glo reads ATP consumption through a luciferase reaction.
Assay [6] addresses Plasmodium falciparum protein kinase 6 (PK6, PF3D7_1337100) (UniProt Q8IDW1). Kind of assay: PfPK6 kinase inhibitors, biochemical, TCAMS library (AID 1159586). The settings on record: recombinant PfPK6, Kinase-Glo ATP depletion luminescence.
Assay [7] addresses Protein kinase 7 (PK7), Plasmodium falciparum 3D7 (PF3D7_0213400) (UniProt Q7YTF7). The assay can be described thus: inhibition of Plasmodium PK7 catalytic activity – biochemical, TCAMS antimalarial set, Kinase-Glo luminescence (AID 1159587). The settings on record: recombinant PfPK7, Kinase-Glo ATP depletion luminescence.
The target of assay [8] is Calcium-dependent protein kinase 4 (Plasmodium falciparum (isolate 3D7)) (UniProt Q8IBS5). The assay can be described thus: PfCDPK4 kinase inhibitors, biochemical, TCAMS library (AID 1159588; cut-off not given, nearly all actives have IC50 up to about 0.91 µM). The settings on record: recombinant PfCDPK4, Kinase-Glo ATP depletion luminescence.

Values without a mark were called inactive. For some of these results: Potency and affinity values are given separately. The source made the active and inactive calls. Unless noted, how the calls were made is not given here.

Sequence of Protein kinase 7 (PK7), Plasmodium falciparum 3D7 (PF3D7_0213400) (Q7YTF7 1-343): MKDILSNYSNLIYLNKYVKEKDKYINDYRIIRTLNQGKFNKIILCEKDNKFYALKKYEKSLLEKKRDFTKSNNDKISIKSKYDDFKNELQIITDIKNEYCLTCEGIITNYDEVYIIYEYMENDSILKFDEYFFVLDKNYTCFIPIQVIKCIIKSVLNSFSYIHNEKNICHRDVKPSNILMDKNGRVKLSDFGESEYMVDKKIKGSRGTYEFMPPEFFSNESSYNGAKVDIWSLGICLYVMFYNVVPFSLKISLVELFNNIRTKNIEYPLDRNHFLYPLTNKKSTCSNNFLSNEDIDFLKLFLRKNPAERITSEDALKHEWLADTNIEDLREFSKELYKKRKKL
Sequence of Calcium-dependent protein kinase 4 (Plasmodium falciparum (isolate 3D7)) (Q8IBS5 whole entry, looked up): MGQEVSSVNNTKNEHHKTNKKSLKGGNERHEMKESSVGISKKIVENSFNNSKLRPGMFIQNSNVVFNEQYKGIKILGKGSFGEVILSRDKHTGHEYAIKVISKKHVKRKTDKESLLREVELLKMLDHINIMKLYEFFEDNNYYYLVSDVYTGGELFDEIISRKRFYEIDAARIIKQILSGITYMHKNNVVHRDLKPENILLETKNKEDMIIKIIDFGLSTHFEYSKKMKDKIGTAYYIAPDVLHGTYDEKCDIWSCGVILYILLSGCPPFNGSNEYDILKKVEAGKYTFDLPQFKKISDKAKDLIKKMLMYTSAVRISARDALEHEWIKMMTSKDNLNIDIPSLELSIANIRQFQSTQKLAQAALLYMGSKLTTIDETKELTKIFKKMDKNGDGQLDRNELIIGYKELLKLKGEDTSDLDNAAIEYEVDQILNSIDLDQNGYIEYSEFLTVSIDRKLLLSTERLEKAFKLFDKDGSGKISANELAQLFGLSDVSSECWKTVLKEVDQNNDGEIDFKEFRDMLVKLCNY
Sequence of Plasmodium falciparum protein kinase 6 (PK6, PF3D7_1337100) (Q8IDW1 1-305): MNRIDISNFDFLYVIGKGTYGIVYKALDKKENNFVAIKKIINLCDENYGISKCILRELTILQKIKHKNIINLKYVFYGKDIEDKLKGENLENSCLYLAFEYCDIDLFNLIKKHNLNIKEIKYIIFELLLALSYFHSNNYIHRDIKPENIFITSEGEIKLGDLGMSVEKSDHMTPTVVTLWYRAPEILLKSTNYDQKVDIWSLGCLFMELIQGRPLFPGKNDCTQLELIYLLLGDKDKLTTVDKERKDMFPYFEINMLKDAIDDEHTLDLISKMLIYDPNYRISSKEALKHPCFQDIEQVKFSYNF
Sequence of Calcium-dependent protein kinase 1 (Plasmodium falciparum (isolate 3D7)) (P62344 whole entry, looked up): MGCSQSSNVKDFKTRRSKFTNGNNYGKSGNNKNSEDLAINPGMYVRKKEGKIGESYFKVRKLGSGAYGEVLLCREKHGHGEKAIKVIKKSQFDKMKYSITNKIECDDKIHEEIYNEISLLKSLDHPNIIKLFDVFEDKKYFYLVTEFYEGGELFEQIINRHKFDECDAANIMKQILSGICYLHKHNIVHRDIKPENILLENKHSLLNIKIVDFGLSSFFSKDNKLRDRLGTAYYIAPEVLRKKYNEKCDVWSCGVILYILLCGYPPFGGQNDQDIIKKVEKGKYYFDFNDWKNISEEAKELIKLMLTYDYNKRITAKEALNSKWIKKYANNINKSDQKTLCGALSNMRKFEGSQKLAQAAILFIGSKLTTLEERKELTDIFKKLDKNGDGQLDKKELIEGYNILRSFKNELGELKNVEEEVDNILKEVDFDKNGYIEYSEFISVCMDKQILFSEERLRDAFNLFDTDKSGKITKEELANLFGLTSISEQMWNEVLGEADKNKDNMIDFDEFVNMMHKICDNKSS
Sequence of L-lactate dehydrogenase (Plasmodium falciparum (isolate CDC / Honduras)) (Q27743 whole entry, looked up): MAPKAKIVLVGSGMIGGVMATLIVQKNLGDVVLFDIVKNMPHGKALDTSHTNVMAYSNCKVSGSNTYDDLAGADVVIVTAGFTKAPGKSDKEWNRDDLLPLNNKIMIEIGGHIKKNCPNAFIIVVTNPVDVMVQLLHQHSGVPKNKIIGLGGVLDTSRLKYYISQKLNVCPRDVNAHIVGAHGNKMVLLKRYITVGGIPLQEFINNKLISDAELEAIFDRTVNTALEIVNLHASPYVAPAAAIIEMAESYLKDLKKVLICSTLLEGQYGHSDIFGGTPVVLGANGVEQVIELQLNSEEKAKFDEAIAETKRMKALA

Consider `CN(C)c1cc(C(=O)N[C@@H](Cc2ccccc2)[C@H](O)CNC2CCCCC2)cc2[nH]ccc12`, for which the growth inhibition in assay [1] was 97% (active); in assay [4] it was 98% (active). For the same compound, the inhibition was 10% in assay [2] and 3% in assay [3]. The outcome in assay [5], in assay [6], in assay [7] and in assay [8] was inactive.
Consider `COc1cc(CNC[C@@H](O)[C@H](Cc2ccccc2)NC(=O)c2cc(C3CCCC3)cc(N3CCCC3=O)c2)cc(OC)c1`, for which the growth inhibition is 76% (active) in assay [1] and 97% (active) in assay [4]. For the same compound, the results for the inhibition in assay [2] and in assay [3] were 16% and 6%, respectively. Further, the outcome in assay [5], in assay [6], in assay [7] and in assay [8] was inactive.
`COc1ccc(Cc2c(C)nc3nc(N)nc(N)c3c2C)cc1`: the figures for the growth inhibition in assay [1] and in assay [4] were 2% and 93% (active), respectively. Further, the inhibition in assay [2] was 61% (active); in assay [3], 8%. Besides, the result in assay [5], in assay [6], in assay [7] and in assay [8] was inactive.
Regarding `COc1ccc(CNC(=O)NC2CCN(c3ccnc(Nc4ccc(OC)cc4)n3)C2)cc1` (stereo not given), the results for the growth inhibition in assay [1] and in assay [4] were 80% (active) and 87% (active), respectively. The inhibition in assay [2] was 27%; in assay [3], 1%. Also, the outcome in assay [5], in assay [6], in assay [7] and in assay [8] was inactive.
`CCc1cc(=O)[nH]c(-n2nc(C)cc2NC(=O)CC(c2ccccc2)c2ccccc2)n1`: the figures for the growth inhibition in assay [1] and in assay [4] were 75% (active) and 92% (active), respectively. The values for the inhibition in assay [2] and in assay [3] were 37% and 4%, respectively. For the same compound, the outcome in assay [5], in assay [6], in assay [7] and in assay [8] was inactive.
In the case of `CCN(CC)CC(O)c1cc(-c2ccc(OC)cc2)nc2cc(Cl)ccc12` (stereo not given), the growth inhibition in assay [1] is 98% (active); in assay [4] it was 99% (active). Also, the inhibition in assay [2] was 12%; in assay [3] it was -10%. Further, the outcome in assay [5], in assay [6], in assay [7] and in assay [8] was inactive.
As for `Oc1cc2c(cc1CN1CCN(Cc3cccs3)CC1)CCC2`, the growth inhibition in assay [1] is 91% (active); in assay [4], 99% (active). Moreover, the values for the inhibition in assay [2] and in assay [3] were 10% and -7%, respectively. Also, the outcome in assay [5], in assay [6], in assay [7] and in assay [8] was inactive.
As for `COC(=O)c1cccc(CNCc2ccc(-c3cccc(-c4nc5c(C)cccc5[nH]4)c3)cc2)c1`, the growth inhibition in assay [1] is 84% (active); in assay [4], 102% (active). Besides, the inhibition is -7% in assay [2] and 7% in assay [3]. Further, the outcome in assay [5], in assay [6], in assay [7] and in assay [8] was inactive.
With `Cc1cc(N[C@@H](Cc2ccccc2)C(=O)NCc2cccc(F)c2)nc(NCCc2cccs2)n1`, the growth inhibition in assay [1] was 22%; in assay [4], 99% (active). Further, the inhibition in assay [2] is 9%; in assay [3], 2%. Moreover, the result in assay [5], in assay [6], in assay [7] and in assay [8] was inactive.
For `Cc1cc(=O)c(-c2ccc(OCCSc3ccc(C(F)(F)F)cn3)cc2)c(C)[nH]1`, the results for the growth inhibition in assay [1] and in assay [4] were 96% (active) and 97% (active), respectively. The inhibition is 2% in assay [2] and 7% in assay [3]. Further, the outcome in assay [5], in assay [6], in assay [7] and in assay [8] was inactive.
In the case of `OC1CCCN(Cc2cccc(-c3ccc(-c4nc5ccc(C(F)(F)F)cc5[nH]4)cc3)c2)C1` (stereo not given), the growth inhibition in assay [1] was 91% (active); in assay [4], 100% (active). Further, the inhibition is 27% in assay [2] and 4% in assay [3]. Besides, the result in assay [5], in assay [6], in assay [7] and in assay [8] was inactive.
Consider `CCCC(C)c1cnc2nc(N)nc(N)c2c1C` (stereo not given), for which the growth inhibition in assay [1] is 1%; in assay [4], 95% (active). Moreover, the inhibition in assay [2] is 67% (active); in assay [3], 3%. The outcome in assay [5], in assay [6], in assay [7] and in assay [8] was inactive.
Take `O=C(/C=C/c1cccc(Cl)c1)Nc1ccc2nc(CN3CCCC3)ccc2c1`: the figures for the growth inhibition in assay [1] and in assay [4] were 42% and 99% (active), respectively. The inhibition in assay [2] is 47%; in assay [3] it was 4%. Moreover, the result in assay [5], in assay [6], in assay [7] and in assay [8] was inactive.
Turning to `O=C(COc1cnc2ccccc2n1)Nc1ccccc1Sc1ccc(Cl)cc1`, the growth inhibition in assay [1] and in assay [4] was 100% (active) throughout. Besides, the inhibition in assay [2] and in assay [3] was 6% throughout. Further, the result in assay [5], in assay [6], in assay [7] and in assay [8] was inactive.
As to `CCCCC1=CC2C(=O)C(C(=O)OC)=CN=C2C=C1OCc1ccccc1` (stereo not given), the growth inhibition in assay [1] was 98% (active); in assay [4] it was 99% (active). The figures for the inhibition in assay [2] and in assay [3] were 7% and 2%, respectively. Moreover, the outcome in assay [5], in assay [6], in assay [7] and in assay [8] was inactive.
Take `Cc1cc(Nc2cccc(C(F)(F)F)c2)nc2ccc(NC(=O)c3ccc(=O)[nH]c3)cc12`: the growth inhibition in assay [1] is 60% (active); in assay [4], 101% (active). Besides, the inhibition in assay [2] is 21%; in assay [3], 0%. The outcome in assay [5], in assay [6], in assay [7] and in assay [8] was inactive.
On to `CCOc1cc(C(=O)NC2CCN(Cc3ccccc3)CC2)ccc1-c1nc2ccc(Cl)cc2[nH]1`, for which the results for the growth inhibition in assay [1] and in assay [4] were 84% (active) and 101% (active), respectively. Besides, the inhibition in assay [2] was 10%; in assay [3], -6%. The outcome in assay [5], in assay [6], in assay [7] and in assay [8] was inactive.
Regarding `COc1ccc2nc(C)cc(NN=Cc3ccccc3[N+](=O)[O-])c2c1`, the growth inhibition was 99% (active) in assay [1] and 101% (active) in assay [4]. The inhibition in assay [2] is 2%; in assay [3], -2%. The result in assay [5], in assay [6], in assay [7] and in assay [8] was inactive.
In the case of `Cc1cccc2[nH]c(-c3cccc(-c4ccc(NC(=O)C(C)CN5CCOCC5)cc4)c3)nc12` (stereo not given), the growth inhibition was 30% in assay [1] and 93% (active) in assay [4]. Also, the values for the inhibition in assay [2] and in assay [3] were 7% and 2%, respectively. Moreover, the result in assay [5], in assay [6], in assay [7] and in assay [8] was inactive.
Take `CS(=O)(=O)Nc1cccc(-c2cnc3[nH]cc(-c4cc(N)cc(C(=O)O)c4)c3c2)c1`: the growth inhibition in assay [1] and in assay [4] was 96% (active) throughout. Besides, the inhibition in assay [2] is 40%; in assay [3], 0%. Besides, the outcome in assay [5], in assay [6], in assay [7] and in assay [8] was inactive.

Source of the values: PubChem BioAssay.
